Assays:
[1] = system: Vero E6 infected with SARS-CoV-2; test: morphology score (similarity to uninfected cells); higher = more like uninfected cells; conditions: 24 h
[2] = system: Vero E6 infected with SARS-CoV-2; test: SARS-CoV-2 infection rate relative to infected DMSO; higher = more infection, active = 60 or less; conditions: 24 h

Row | Compound | morphology score [1] | SARS-CoV-2 infection rate [2]
1 | O[C@@H](CN1CCC(Cc2ccc(F)cc2)CC1)c1ccc(Cl)cc1 (racemic) [eliprodil] (10 µM) | 0.218 | 87% (inactive)
2 | C=CC1=C(C)C2=CC3=NC(=C(CC(=O)O)C4=NC(=C(C)C4=C(O)O)C=c4[nH]c(c(C)c4CC)=CC1=N2)C(CCC(=O)O)C3C (configuration not stated) [chlorophyllin] (10 µM) | 0.148 | 94% (inactive)
3 | c1ccc2c(c1)CN1CCCC1=N2 [desoxypeganine] (10 µM) | 0.169 | 94.5% (inactive)
4 | CC1(C)[C@H](C(=O)O)N2C(=O)C[C@H]2S1(=O)=O [sulbactam] (10 µM) | 0.0596 | 113% (inactive)
5 | Nc1ncnc2c1c(-c1cnc3[nH]ccc3c1)nn2C1CCCC1 (10 µM) | -0.0498 | 114% (inactive)
6 | CC(C)(Sc1cc(C(C)(C)C)c(O)c(C(C)(C)C)c1)Sc1cc(C(C)(C)C)c(O)c(C(C)(C)C)c1 [probucol] (10 µM) | 0.0913 | 100% (inactive)
7 | NC[C@@H]1CC[C@@H](N)[C@@H](O[C@H]2[C@H](O)[C@@H](O[C@H]3O[C@H](CO)[C@@H](O)[C@H](N)[C@H]3O)[C@H](N)C[C@@H]2N)O1 [dibekacin] (10 µM) | 0.0218 | 103% (inactive)
8 | Cc1onc(-c2ccccc2)c1-c1ccc(S(N)(=O)=O)cc1 [valdecoxib] (10 µM) | -0.0646 | 98.5% (inactive)
9 | OC[C@H]1O[C@@H](n2cnc3c(NC4CCCC4)nc(Cl)nc32)[C@H](O)[C@@H]1O [2-chloro-N6-cyclopentyladenosine] (10 µM) | 0.106 | 95% (inactive)
10 | N#Cc1ccnc(N2C(=O)CC[C@H]2C(=O)N(c2cncc(F)c2)[C@H](C(=O)NC2CC(F)(F)C2)c2ccccc2Cl)c1 [ivosidenib] (10 µM) | 0.219 | 91.5% (inactive)
11 | Cn1cnc(N)c2ncnc1-2 [3-methyladenine] (10 µM) | 0.258 | 93% (inactive)
12 | O=C(N[C@H](CO)[C@H](O)c1ccc([N+](=O)[O-])cc1)C(Cl)Cl [chloramphenicol] (10 µM) | -0.278 | 117% (inactive)
13 | C=CC1=C(C(=O)O)N2C(=O)[C@@H](NC(=O)/C(=N\O)c3csc(N)n3)[C@H]2SC1 [cefdinir] (10 µM) | -0.118 | 107% (inactive)
14 | N#Cc1cc2c(OCC(O)CN3CCN(C(c4ccccc4)c4ccccc4)CC3)cccc2[nH]1 (configuration not stated) (0.833333 µM) | 0.124 | 75% (inactive)
15 | Cc1cccc(-c2n[nH]cc2-c2ccc(F)c(-c3cnn(CCO)c3)c2)n1 (10 µM) | 0.148 | 104% (inactive)
16 | COc1ccc(Cl)cc1C(=O)NCCc1ccc(C(=O)O)cc1 [meglitinide] (10 µM) | 0.13 | 102% (inactive)
17 | O=C(Nc1c(-c2cccs2)nc2ccccn12)c1ccc(Cl)cc1 (10 µM) | 0.204 | 84% (inactive)
18 | CCC(=O)OCC(=O)[C@@]1(OC(=O)CC)[C@@H](C)C[C@H]2[C@@H]3CCC4=CC(=O)C=C[C@]4(C)[C@@]3(F)[C@@H](O)C[C@@]21C (10 µM) | 0.138 | 104% (inactive)
19 | CCCCn1c(=O)c2[nH]c(C34CC5CC(CC3C5)C4)nc2n(CCCO)c1=O (10 µM) | -0.0475 | 100% (inactive)

Row | Compound | morphology score [1] | SARS-CoV-2 infection rate [2]
20 | COc1c2occc2c(OC)c2c(=O)cc(C)oc12 [khellin] (10 µM) | -0.102 | 109% (inactive)
21 | CC/C=C\C/C=C\C/C=C\C/C=C\C/C=C\C/C=C\CCC(=O)OCC [doconexent-ethyl-ester] (10 µM) | 0.193 | 88.5% (inactive)
22 | Clc1ccc(-c2nc3sccn3c2/C=N/OCc2ccc(Cl)c(Cl)c2)cc1 (10 µM) | 0.00562 | 107% (inactive)
23 | Cc1nc[nH]c1CCN [4-methylhistamine] (10 µM) | 0.105 | 99.5% (inactive)
24 | Cc1cc(Nc2cc(C)c(C#N)c(N[C@@H](C)CCCC(C)(C)O)n2)n[nH]1 (10 µM) | -0.0857 | 113% (inactive)
25 | Cc1nc2c(OCc3ccccc3)cccn2c1CC#N (10 µM) | 0.0125 | 110% (inactive)
26 | O=C(O)[C@]1(Cc2cccc(Nc3nccs3)n2)CC[C@@H](Oc2cccc(Cl)c2F)CC1 (0.833333 µM) | 0.175 | 106% (inactive)
27 | c1ccc2sc(SNC3CCCCC3)nc2c1 [N-cyclohexyl-2-benzothiazolesulfenamide] (10 µM) | -0.00896 | 106% (inactive)
28 | CS(=O)(=O)Nc1c(O)ccc2c1CCC[C@H]2C1=NCCN1 (10 µM) | 0.0346 | 110% (inactive)
29 | O=C(OCC(O)CO)c1ccccc1Nc1ccnc2cc(Cl)ccc12 (configuration not stated) [glafenine] (10 µM) | 0.535 | 83% (inactive)
30 | FC(F)(F)c1ccccc1-c1cc(C(F)(F)F)c2[nH]c(C3=NOC4(CCCCC4)C3)nc2c1 (10 µM) | -0.000445 | 104% (inactive)
31 | C/C(=N\NC(=S)N1CCC1)c1ccccn1 (0.833333 µM) | 0.0268 | 114% (inactive)
32 | N#CC(c1ccc(Cl)cc1)c1c(Cl)cc(-n2ncc(=O)[nH]c2=O)cc1Cl (configuration not stated) [diclazuril] (10 µM) | 0.16 | 93% (inactive)
33 | CC(=O)[C@H]1CC[C@H]2[C@@H]3CC[C@H]4C[C@H](O)CC[C@]4(C)[C@H]3CC[C@]12C [allopregnanolone] (10 µM) | 0.0997 | 103% (inactive)
34 | Nc1nc2c(ncn2COCCO)c(=O)[nH]1 [acyclovir] (10 µM) | 0.109 | 104% (inactive)
35 | O=[N+]([O-])c1cccc2c(Br)n[nH]c12 [3-bromo-7-nitroindazole] (10 µM) | 0.0979 | 110% (inactive)
36 | COC(=O)C1=C(C)NC(C)=C(C(=O)OCCN2CCN(C(c3ccccc3)c3ccccc3)CC2)C1c1cccc([N+](=O)[O-])c1 (configuration not stated) [manidipine] (10 µM) | 0.247 | 91% (inactive)
37 | COc1ccc(F)c(F)c1C(=O)c1cnc(NC2CCN(S(C)(=O)=O)CC2)nc1N (10 µM) | -0.352 | 118% (inactive)
38 | CCC(=O)c1ccc(OCC(O)CN2CCN(c3ccccc3)CC2)cc1 (configuration not stated) [centpropazine] (10 µM) | 0.0954 | 93.5% (inactive)

Row | Compound | morphology score [1] | SARS-CoV-2 infection rate [2]
39 | COc1ccc2c(C)nc(Nc3nc(C)c(C)c(O)n3)nc2c1 [madrasin] (10 µM) | 0.0439 | 107% (inactive)
40 | O=C1OCCN1/N=C/c1ccc([N+](=O)[O-])o1 [furazolidone] (10 µM) | 0.0225 | 102% (inactive)
41 | O=C(O)CCc1nc(-c2ccccc2)c(-c2ccccc2)o1 [oxaprozin] (10 µM) | -0.00592 | 116% (inactive)
42 | CC(C)c1ccccc1S(=O)(=O)c1cc(N)c2ncccc2c1[N+](=O)[O-] (10 µM) | 0.225 | 95.5% (inactive)
43 | CC12CCC(C(Br)C1=O)C2(C)C (configuration not stated) [3-bromocamphor] (10 µM) | -0.0927 | 106% (inactive)
44 | CC(C(=O)O)c1ccc(CC2CCCC2=O)cc1 (configuration not stated) [loxoprofen] (10 µM) | -0.0253 | 108% (inactive)
45 | C#C[C@]1(OC(=O)CCCCCC)CC[C@H]2[C@@H]3CCC4=CC(=O)CC[C@@H]4[C@H]3CC[C@@]21C [norethisterone-enanthate] (10 µM) | 0.146 | 96.5% (inactive)
46 | N#Cc1ccc(COC[C@H]2O[C@@H](n3c(NCc4ccc(Cl)c(Cl)c4)nc4c(N)ncnc43)[C@H](O)[C@@H]2O)cc1 (10 µM) | 0.0983 | 106% (inactive)
47 | CC1=CC[C@@H](C(C)(C)O)C[C@@H]1O [sobrepin] (10 µM) | -0.0987 | 114% (inactive)
48 | Oc1cc(CNC(=S)/C=C/c2cc(O)c(O)c(Br)c2)cc(O)c1O (0.833333 µM) | 0.194 | 104% (inactive)
49 | Cn1c(=O)c2c(ncn2CC(=O)O)n(C)c1=O [acefylline] (10 µM) | 0.124 | 100% (inactive)
50 | CCC[C@H](Nc1nc(-c2ccc(NC(=O)NCC)c(OC)c2)ncc1C)c1cccnc1 (10 µM) | -0.29 | 116% (inactive)
51 | N[C@@H](CSCCCO)C(=O)O [fudosteine] (10 µM) | 0.0399 | 104% (inactive)
52 | N[C@@H](Cc1c[nH]c2ccc(O)cc12)C(=O)O [5-hydroxytryptophan] (10 µM) | 0.197 | 104% (inactive)
53 | CC(=O)N(O)C/C=C/c1cccc(Oc2ccccc2)c1 (10 µM) | 0.0937 | 97.5% (inactive)
54 | CC(C)Oc1ccc(-c2nn([C@@H](C)c3oc4ccc(F)cc4c(=O)c3-c3cccc(F)c3)c3ncnc(N)c23)cc1F (10 µM) | 0.0291 | 106% (inactive)
55 | O=C(Nc1ccccc1F)N[C@H]1N=C(c2ccccc2)c2ccccc2NC1=O (10 µM) | -0.135 | 113% (inactive)
56 | CCCC[C@@]1(C2CCCC2)Cc2cc(OCCCC(=O)O)c(Cl)c(Cl)c2C1=O (10 µM) | -0.08 | 92.5% (inactive)

Source: the supplement of paper PMC13380429
